This assay is described as follows: NCI Yeast Anticancer Drug Screen. Data for the sgs1 strain (AID 173).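 Note: 0% = growth of vehicle-only control cultures.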 As to conditions: S. cerevisiae sgs1 mutant, hits give high values. As to the method: Growth inhibition of yeast strains with defined genetic alterations is measured as a screen for potential anti-cancer activity. Selected strains with alterations in DNA damage repair or cell cycle control were exposed to compounds and growth inhibition was measured relative to vehicle treated controls. The strain used in this assay is sgs1

Drawing on PubChem BioAssay (NCI), this text covers growth inhibition for eight compounds.

Compounds without any hit were thinned out: in the full panel of roughly 79,000, 15% have a hit. Calls of active or inactive are those of the source. Cut-off read from the data, not from the text of the source: active = growth inhibition above about 70%; inactive = the rest.

`O=[N+]([O-])c1ccc(S(=O)(=O)Cc2ccccc2)c([N+](=O)[O-])c1`: the growth inhibition (at 1.2 µM) was 16% (inactive); the growth inhibition (at 3.7 µM) was 30% (inactive); the growth inhibition (at 11.0 µM) is 65% (inactive); the growth inhibition (at 33.0 µM) is 98% (active); the growth inhibition (at 100.0 µM) is 99% (active).

As to `O=C(Oc1ccc([N+](=O)[O-])cc1)c1ccc([N+](=O)[O-])cc1`, the growth inhibition is, setting by setting: (at 1.2 µM) -4% (inactive); (at 3.7 µM) -18% (inactive); (at 11.0 µM) -22% (inactive); (at 33.0 µM) 7% (inactive); (at 100.0 µM) 43% (inactive).

With `Cc1ccccc1NC(=O)c1c(C)oc2c1C(=O)c1ccccc1C2=O`, the growth inhibition is -15% (inactive) (at 1.2 µM); -15% (inactive) (at 3.7 µM); -2% (inactive) (at 11.0 µM); 24% (inactive) (at 33.0 µM); 83% (active) (at 100.0 µM).

For `CC1=COC2=C(C)C(=O)C(=O)c3c(C)ccc1c32`, the growth inhibition (at 1.2 µM) was 23% (inactive); the growth inhibition (at 3.7 µM) is 29% (inactive); the growth inhibition (at 11.0 µM) was 35% (inactive); the growth inhibition (at 33.0 µM) was 80% (active); the growth inhibition (at 100.0 µM) is 94% (active).

As to `CC(=O)/C=C/c1cc([N+](=O)[O-])ccc1O`, the growth inhibition is -28% (inactive) (at 1.2 µM); -24% (inactive) (at 3.7 µM); 9% (inactive) (at 11.0 µM); 94% (active) (at 33.0 µM); 98% (active) (at 100.0 µM).

Turning to `CC(=O)CC(c1ccccc1)c1c(O)c2ccccc2oc1=O` (stereo not given), the growth inhibition runs as follows: (at 1.2 µM) 11% (inactive); (at 3.7 µM) 14% (inactive); (at 11.0 µM) 7% (inactive); (at 33.0 µM) 42% (inactive); (at 100.0 µM) 84% (active).

As to `CC(C)OC(=O)NNc1cccc(Cl)c1`, the growth inhibition is 2% (inactive) (at 1.2 µM); 23% (inactive) (at 3.7 µM); 97% (active) (at 11.0 µM); 98% (active) (at 33.0 µM); 98% (active) (at 100.0 µM).

Consider `O=C(c1cc(=O)c2ccc(O)cc2o1)c1ccc(Cl)cc1Cl`, for which the growth inhibition is -18% (inactive) (at 1.2 µM); -14% (inactive) (at 3.7 µM); 60% (inactive) (at 11.0 µM); 95% (active) (at 33.0 µM); 94% (active) (at 100.0 µM).
